Some of the results follow. Inconclusive results are not listed. Activity calls are given as the source filed them.
Legend:
[1] = target: Solute carrier family 12 member 5 (Homo sapiens) (UniProt Q9H2X9); test: KCC2 modulators in sodium-free buffer, confirmation, cell-based, HEK293 KCC2, thallium flux, secondary assay (AID 1713); details: FluoZin2 fluorescence, at 10 µM, stronger effect = higher value
PubChem AID 1714 = details: HEK293-KCC2 + bumetanide/ouabain, thallium flux FluoZin2; at 10 µM; stronger effect = higher value
[2] = thallium flux modulation in parental HEK cells, confirmation, counter-screen for KCC2 modulator project, cell-based, counterscreen 1 (AID 1716;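 active = thallium flux rate significantly above the same plate's solvent-only control wells, beyond their mean plus 3 SD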); details: HEK293 parental cells, thallium flux FluoZin2, ouabain; at 10 µM; baseline-ratio fluorescence slope, 10–20 s after thallium
[3] = target: Solute carrier family 12 member 5 (Homo sapiens) (UniProt Q9H2X9); test: KCC2 inhibitors and activators, ouabain retest, confirmation, HEK-KCC2 cells (AID 1717;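 active = thallium flux slope beyond 3 SD from same-plate DMSO control mean in most replicates, usually higher, sometimes lower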;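 also: slope of initial-normalized fluorescence between seconds 10 and 20 after thallium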); details: HEK293-KCC2, thallium flux FluoZin2 fluorescence, at 10 µM, bidirectional: low = inhibitor, high = activator
[4] = native HEK Tl+ uptake effects, second counter-screen – HEK cells, counterscreen 2, counter-screen for KCC2 modulator project, confirmation (AID 1718;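 active = thallium flux slope above the same plate's solvent-control mean plus 3 SD in both duplicate wells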;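 also: run without ouabain in cells lacking the KCC2 cotransporter; slope of fluorescence scaled to its starting value between 10 and 20 s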); details: HEK293 parental, thallium flux FluoZin-2 fluorescence slope; at 10 µM
[5] = target: Solute carrier family 12 member 5 (Homo sapiens) (UniProt Q9H2X9); test: KCC2 modulators without ouabain present, confirmation, cell-based, HEK293 KCC2, thallium flux, FluoZin2, secondary assay 2 (AID 1715;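 active = thallium flux slope more than 3 SD above or below the plate's solvent-only control mean, mostly below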;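 also: raw slope with 0.1% DMSO as baseline and bumetanide as block control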); details: HEK293-KCC2, thallium flux FluoZin2 fluorescence; at 10 µM; actives lie on both sides; F/F0 rise rate, 10–20 s post-thallium
[6] = inhibitors of TNFa-induced NFkB p65 translocation, primary screen, imaging, HUVEC, MLSMR starter and 10KST1 sets (AID 438;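 active = inhibition above 20% together with a positive visual image hit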;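 also: compound added about 3h40 before a 20 min TNFalpha stimulation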;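 as to inhibition: signal is the nuclear over cytoplasmic p65 intensity ratio per well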); details: HUVEC TNFa-induced p65 nuclear translocation; cell count: measured here: nuclei count (cytotoxicity indicator), at 2.08 µM; inhibition: at 2 µM, stronger effect = higher value, 0% TNFa-plus-vehicle, 100% no-TNFa wells
[7] = inhibitors of mutant huntingtin aggregation, primary screen, imaging, exon1htt(103Q)mCFP cells, high-content imaging (AID 483;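 active = visual image review flags a hit and inhibition of aggregation exceeds 20%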;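 also: compound exposure lasted 3 days before fixation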;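 as to nuclei count: percent of the per-plate median nuclei count of sample wells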); details: exon1htt(103Q)mCFP cell line, aggregate imaging, at 2 µM; inhibition of aggregation: stronger effect = higher value; nuclei count: measured here: cell count, toxicity
[8] = inhibitors of E-selectin induction by TNFa, primary screen, imaging, HUVEC, immunofluorescence, MLSMR starter and 10KST1 sets (AID 487;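 active = visually confirmed hit in the image check and inhibition above 20%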;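 as to inhibition: signal is fraction of cell area covered by stained E-selectin grains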;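 as to nuclei count: 100% = median nuclei count of all wells on the same plate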); details: HUVEC TNFalpha-induced E-selectin immunofluorescence imaging, at 2 µM; inhibition: stronger effect = higher value; nuclei count: measured here: cell number, toxicity
[9] = target: Voltage-gated potassium channel subunit beta-2 (Rattus norvegicus) (UniProt P62483); test: KvBeta enzyme negative modulators, primary screen, biochemical, NADPH fluorescence (AID 622;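 active = fluorescence slope higher than the sample average by over 3 SD, cut at about -0.22 in these data, passing the limit was not always enough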;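 also: slope of raw intensity against log time taken from 70 to 1610 s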); details: recombinant KvBeta, 4-cyanobenzaldehyde reduction, at 10 µM, stronger effect = higher value
Chain of Voltage-gated potassium channel subunit beta-2 (Rattus norvegicus) (P62483 whole entry, looked up): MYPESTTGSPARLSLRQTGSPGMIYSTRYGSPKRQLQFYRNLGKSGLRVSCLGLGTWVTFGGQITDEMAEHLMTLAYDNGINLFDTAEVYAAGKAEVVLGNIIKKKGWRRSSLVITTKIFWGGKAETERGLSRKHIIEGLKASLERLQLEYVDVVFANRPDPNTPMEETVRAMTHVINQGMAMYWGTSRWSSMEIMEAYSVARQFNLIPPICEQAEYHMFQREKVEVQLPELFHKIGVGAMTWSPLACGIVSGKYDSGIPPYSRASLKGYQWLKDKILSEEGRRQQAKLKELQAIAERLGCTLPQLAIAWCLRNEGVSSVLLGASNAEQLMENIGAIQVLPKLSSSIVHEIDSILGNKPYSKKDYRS

[10] = target: Voltage-gated potassium channel subunit beta-2 (Rattus norvegicus) (UniProt P62483); test: KvBeta positive modulators, primary screen, biochemical, NADPH fluorescence (AID 623;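 active = NADPH fluorescence slope more negative than the mean of all samples by about 3 SD, 99.7% confidence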;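 also: fluorescence intensity change per second fitted from 20 to 320 s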); details: Recombinant KvBeta, NADPH fluorescence decrease slope, 10 min; at 10 µM; stronger effect = lower value
[11] = target: Alpha-2C adrenergic receptor (Homo sapiens) (UniProt P18825); test: modulators of alpha2C/GIRK thallium flux, primary screen, cell-based, HEK293 alpha2C/GIRK1/2 (AID 624;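 active = fluorescence slope after compound addition differing from the mean of all screened samples at 99.7% confidence, in either direction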;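 also: slope of fluorescence ratio to pre-addition baseline per second over 15 to 24 s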); details: thallium flux BTC fluorescence, at 10 µM, actives lie on both sides
Chain of Alpha-2C adrenergic receptor (Homo sapiens) (P18825 whole entry, looked up): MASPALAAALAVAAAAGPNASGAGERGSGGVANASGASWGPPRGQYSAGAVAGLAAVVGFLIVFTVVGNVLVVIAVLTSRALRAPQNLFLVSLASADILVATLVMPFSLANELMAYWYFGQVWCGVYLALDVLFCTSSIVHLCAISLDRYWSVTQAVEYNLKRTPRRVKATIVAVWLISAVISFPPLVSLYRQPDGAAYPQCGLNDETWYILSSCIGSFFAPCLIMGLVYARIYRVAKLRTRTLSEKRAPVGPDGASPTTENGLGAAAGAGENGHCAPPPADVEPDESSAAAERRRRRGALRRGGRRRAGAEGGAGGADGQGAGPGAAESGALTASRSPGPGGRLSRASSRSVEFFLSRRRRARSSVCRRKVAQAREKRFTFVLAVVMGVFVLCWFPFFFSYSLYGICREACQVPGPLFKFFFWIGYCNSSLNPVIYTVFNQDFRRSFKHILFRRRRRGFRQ

[12] = inhibitors of Sendai virus-induced IRF3 signaling, primary screen, TLR/RLR signaling modifier project, cell-based, Sendai virus stimulus, luciferase, 10K MLSCN set (AID 602276;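 active = inhibition at or above 50% at 10 µM; inactive = inhibition below 50%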;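 also: firefly luciferase from ISG56 promoter only with Renilla not read in this screen; 0% = Sendai virus plus DMSO and 100% = medium plus DMSO without virus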); details: HEK293 RL24 IRF3 luciferase reporter, at 10 µM, stronger effect = higher value
[13] = inhibitors of poly I:C-induced TLR3 signaling, primary screen, cell-based, poly I:C stimulus, luciferase, 10K MLSCN set (AID 602277;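 active = inhibition of the reporter signal at or above 50%; inactive = inhibition below 50%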); details: HEK293-TLR3 RL24 IRF3 luciferase reporter, at 10 µM, stronger effect = higher value

Chain of Solute carrier family 12 member 5 (Homo sapiens) (Q9H2X9 whole entry, looked up): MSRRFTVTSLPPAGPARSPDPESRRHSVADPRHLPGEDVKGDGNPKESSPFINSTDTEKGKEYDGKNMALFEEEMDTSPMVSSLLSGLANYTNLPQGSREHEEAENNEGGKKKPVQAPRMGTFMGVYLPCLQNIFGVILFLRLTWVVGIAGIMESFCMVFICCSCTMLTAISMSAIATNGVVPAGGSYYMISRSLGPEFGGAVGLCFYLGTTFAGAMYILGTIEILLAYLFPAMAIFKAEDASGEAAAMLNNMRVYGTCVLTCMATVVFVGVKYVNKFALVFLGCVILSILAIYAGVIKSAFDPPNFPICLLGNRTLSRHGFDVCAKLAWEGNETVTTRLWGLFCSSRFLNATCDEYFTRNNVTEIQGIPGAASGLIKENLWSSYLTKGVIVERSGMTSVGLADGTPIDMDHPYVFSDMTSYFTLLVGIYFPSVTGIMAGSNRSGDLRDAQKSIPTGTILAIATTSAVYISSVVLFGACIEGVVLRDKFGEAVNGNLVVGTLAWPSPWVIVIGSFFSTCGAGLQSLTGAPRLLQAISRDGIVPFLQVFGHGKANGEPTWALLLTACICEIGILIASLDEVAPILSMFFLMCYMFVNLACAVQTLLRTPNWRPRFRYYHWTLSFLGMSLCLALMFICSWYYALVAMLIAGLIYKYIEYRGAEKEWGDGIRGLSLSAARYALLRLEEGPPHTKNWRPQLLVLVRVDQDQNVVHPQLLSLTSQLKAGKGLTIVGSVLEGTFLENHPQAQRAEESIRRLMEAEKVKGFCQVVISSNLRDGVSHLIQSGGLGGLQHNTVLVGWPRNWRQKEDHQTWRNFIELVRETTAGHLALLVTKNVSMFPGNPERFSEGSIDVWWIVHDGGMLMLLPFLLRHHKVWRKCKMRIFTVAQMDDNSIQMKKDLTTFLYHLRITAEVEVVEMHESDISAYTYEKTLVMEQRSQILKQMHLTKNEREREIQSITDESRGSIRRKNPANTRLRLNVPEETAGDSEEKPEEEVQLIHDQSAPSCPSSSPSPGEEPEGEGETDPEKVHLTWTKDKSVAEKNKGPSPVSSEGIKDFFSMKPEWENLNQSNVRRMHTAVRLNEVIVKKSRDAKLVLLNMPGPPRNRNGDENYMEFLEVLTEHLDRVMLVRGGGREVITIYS

In the case of `O=C(Nc1ccc2oc(-c3ccccc3F)nc2c1)c1ccco1`, the normalised thallium flux (F/F0 slope) [1] is reported as 0.0157 (inactive), the normalized thallium flux (PubChem AID 1714) is reported as 0.00477 (inactive) and the thallium flux rate (normalised fluorescence) [2] is reported as 0.00696 (inactive). For the same compound, the raw Tl+ flux slope (below DMSO = inhibition, above = activation) [3] was 0.0137 (inactive) and the thallium flux slope [4] was 0.00945 (inactive).
With `O=S(=O)(c1cccc(S(=O)(=O)N2CCC(n3nnc4ccccc43)CC2)c1)N1CCCCC1` the normalised thallium flux (F/F0 slope) [1] was 0.00996 (inactive), the normalized thallium flux (PubChem AID 1714) was 0.00678 (inactive) and the thallium flux rate (normalised fluorescence) [2] was 0.00751 (inactive). For the same compound, the raw Tl+ flux slope (below DMSO = inhibition, above = activation) [3] was 0.0174 (active).
For `Cc1cccc(-n2c(SCC(N)=O)nc3c(c2=O)C2(CCCCC2)Cc2ccccc2-3)c1`, the normalised thallium flux (F/F0 slope) [1] was 0.00538 (inactive), the normalized thallium flux (PubChem AID 1714) was 0.017 (active) and the normalized thallium flux [5] was 0.032 (inactive). For the same compound, the thallium flux rate (normalised fluorescence) [2] was 0.0115 (active) and the thallium flux slope [4] was 0.0138 (active).
In the case of `COCCn1c(C)cc(C(=O)CSc2ncnc3sc4c(c23)CCC4)c1C`, the normalised thallium flux (F/F0 slope) [1] is reported as 0.0102 (inactive), the normalized thallium flux (PubChem AID 1714) is reported as 0.013 (active) and the normalized thallium flux [5] is reported as 0.0342 (inactive). For the same compound, the thallium flux slope [4] was 0.0112 (inactive).
With `Cc1ccc(C)c(NC(=S)NNC(=S)Nc2ccc(C(C)C)cc2)c1` the normalised thallium flux (F/F0 slope) [1] was 0.0145 (inactive), the normalized thallium flux (PubChem AID 1714) was 0.00979 (active) and the thallium flux rate (normalised fluorescence) [2] was 0.0112 (active). The raw Tl+ flux slope (below DMSO = inhibition, above = activation) [3] was 0.0152 (active) and the thallium flux slope [4] was 0.0121 (inactive).
With `O=C(c1cc(-c2ccc(O)cc2)on1)N1CCCc2ccccc21` the normalised thallium flux (F/F0 slope) [1] was 0.00967 (inactive), the normalized thallium flux (PubChem AID 1714) was 0.00639 (inactive) and the thallium flux rate (normalised fluorescence) [2] was 0.00346 (inactive). The raw Tl+ flux slope (below DMSO = inhibition, above = activation) [3] was 0.0175 (active) and the thallium flux slope [4] was 0.0111 (inactive).
With `CC1Cc2ccccc2N1C(=O)CSc1nc2ccccc2o1` (configuration not stated) the normalised thallium flux (F/F0 slope) [1] was 0.00599 (inactive), the normalized thallium flux (PubChem AID 1714) was 0.0054 (inactive) and the raw Tl+ flux slope (below DMSO = inhibition, above = activation) [3] was 0.0143 (active). The thallium flux slope [4] was 0.00901 (inactive).
For `O=C(CNCc1cccs1)Nc1cc(S(=O)(=O)N2CCCC2)ccc1Cl`, the normalised thallium flux (F/F0 slope) [1] was 0.00507 (inactive), the normalized thallium flux (PubChem AID 1714) was 0.00419 (inactive) and the normalized thallium flux [5] was 0.0229 (active). The raw Tl+ flux slope (below DMSO = inhibition, above = activation) [3] was 0.0155 (active) and the thallium flux slope [4] was 0.0101 (inactive).
With `Cc1ccc(OCC(=O)N2CCN(C(=O)c3cccnc3)CC2)cc1` the normalised thallium flux (F/F0 slope) [1] was 0.00886 (inactive), the normalized thallium flux (PubChem AID 1714) was 0.00586 (inactive) and the normalized thallium flux [5] was 0.0326 (inactive). For the same compound, the raw Tl+ flux slope (below DMSO = inhibition, above = activation) [3] was 0.0189 (inactive) and the thallium flux slope [4] was 0.0114 (inactive).
With `CCCCn1c(=S)[nH]c2ncccc2c1=O` the normalised thallium flux (F/F0 slope) [1] was 0.0429 (active), the normalized thallium flux (PubChem AID 1714) was 0.12 (active) and the raw Tl+ flux slope (below DMSO = inhibition, above = activation) [3] was 0.0884 (active). The thallium flux slope [4] was 0.0266 (active).
In the case of `CCOc1cccc(/C=N/N2C(=O)CSC2=S)c1O`, the normalised thallium flux (F/F0 slope) [1] is reported as 0.00656 (inactive), the normalized thallium flux (PubChem AID 1714) is reported as 0.0152 (active) and the normalized thallium flux [5] is reported as 0.0319 (inactive). For the same compound, the thallium flux rate (normalised fluorescence) [2] was 0.0178 (active) and the thallium flux slope [4] was 0.0167 (active).
For `CCCCn1c(SCC(=O)NCC2CCCO2)nc2ccc(N3CCOCC3)cc2c1=O` (configuration not stated), the normalised thallium flux (F/F0 slope) [1] was 0.0177 (inactive), the normalized thallium flux (PubChem AID 1714) was 0.0198 (active) and the thallium flux rate (normalised fluorescence) [2] was 0.0094 (active). The raw Tl+ flux slope (below DMSO = inhibition, above = activation) [3] was 0.0187 (active) and the thallium flux slope [4] was 0.013 (active).
With `O=C(C1CCN(c2nnc(-n3cccc3)s2)CC1)N1CCc2ccccc2C1` the cell count [6] was 479, the inhibition [6] was -5% (inactive) and the inhibition of aggregation [7] was -15.5% (inactive). For the same compound, the nuclei count [7] was 65.3%, the inhibition [8] was -9.9% (inactive) and the nuclei count [8] was 104%. For the same compound, the fluorescence slope [9] was -0.605 (inactive), the NADPH fluorescence slope [10] was -3.9e-05 (inactive) and the slope [11] was 0.00552 (inactive). The normalised thallium flux (F/F0 slope) [1] was 0.00728 (inactive), the normalized thallium flux (PubChem AID 1714) was 0.00506 (inactive) and the normalized thallium flux [5] was 0.0245 (active). For the same compound, the thallium flux rate (normalised fluorescence) [2] was 0.00773 (inactive), the thallium flux slope [4] was 0.0107 (inactive) and the inhibition [12] was 0.226% (inactive). The inhibition [13] was 24.9% (inactive).

From PubChem BioAssay
